# Measurements taken from the supplement of paper PMC12282887.
# ± gives the standard deviation of the averaged measurements.
# System: E. coli BW25113 marRABp lux reporter
# Assay: promoter activity interaction Z-score (Lux/OD deviation from empty-vector control); higher = stronger promoter induction by the compound
# Experimental: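 E. coli BW25113 (wild type or ΔmarA/ΔsoxS/Δrob) carrying pTU175 luxCDABE promoter reporters was grown in LB in 384-well plates at 37°C with each of 94 compounds at 4 two-fold concentrations, in biological duplicates. Luminescence and OD600 were read every 30 min for 12 h and integrated as AUC over 8 h (0-8 h WT, 1-9 h mutants). Lux AUC was divided by OD AUC; the interaction score is the residual of a Huber robust fit of each promoter against the empty-vector control, then Z-transformed per promoter.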
compound,measurement,setting,value
CO[C@@H]1[C@@H](OC(N)=O)[C@@H](O)[C@H](Oc2ccc3c(O)c(NC(=O)c4ccc(O)c(CC=C(C)C)c4)c(=O)oc3c2C)OC1(C)C [Novobiocin],promoter activity interaction Z-score,"2.4 µg/ml, genetic background: wild type",-0.221 ± 0.081
same,promoter activity interaction Z-score,"2.4 µg/ml, genetic background: ΔmarA",-0.11 ± 0.13
same,promoter activity interaction Z-score,"2.4 µg/ml, genetic background: Δrob",0.0782 ± 0.013
same,promoter activity interaction Z-score,"2.4 µg/ml, genetic background: ΔsoxS",-0.0478 ± 0.0032
same,promoter activity interaction Z-score,"4.8 µg/ml, genetic background: wild type",0.022 ± 0.23
same,promoter activity interaction Z-score,"4.8 µg/ml, genetic background: ΔmarA",0.415 ± 0.36
same,promoter activity interaction Z-score,"4.8 µg/ml, genetic background: Δrob",-0.164 ± 0.31
same,promoter activity interaction Z-score,"4.8 µg/ml, genetic background: ΔsoxS",-0.107 ± 0.12
same,promoter activity interaction Z-score,"9.5 µg/ml, genetic background: wild type",-0.297 ± 0.13
same,promoter activity interaction Z-score,"9.5 µg/ml, genetic background: ΔmarA",0.318 ± 0.33
same,promoter activity interaction Z-score,"9.5 µg/ml, genetic background: Δrob",-0.282 ± 0.11
same,promoter activity interaction Z-score,"9.5 µg/ml, genetic background: ΔsoxS",-0.114 ± 0.18
same,promoter activity interaction Z-score,"19 µg/ml, genetic background: wild type",1.2 ± 0.98
same,promoter activity interaction Z-score,"19 µg/ml, genetic background: ΔmarA",5.2 ± 2.7
same,promoter activity interaction Z-score,"19 µg/ml, genetic background: Δrob",0.0504 ± 0.67
same,promoter activity interaction Z-score,"19 µg/ml, genetic background: ΔsoxS",1.48 ± 0.89
NCCc1ccc(O)c(O)c1 [Dopamine],promoter activity interaction Z-score,"11.9 µg/ml, genetic background: wild type",0.0994 ± 0.32
same,promoter activity interaction Z-score,"11.9 µg/ml, genetic background: ΔmarA",-0.339 ± 0.18
same,promoter activity interaction Z-score,"11.9 µg/ml, genetic background: Δrob",-0.285 ± 0.05
same,promoter activity interaction Z-score,"11.9 µg/ml, genetic background: ΔsoxS",-0.021 ± 0.064
same,promoter activity interaction Z-score,"23.7 µg/ml, genetic background: wild type",-0.265 ± 0.15
same,promoter activity interaction Z-score,"23.7 µg/ml, genetic background: ΔmarA",0.159 ± 0.52
same,promoter activity interaction Z-score,"23.7 µg/ml, genetic background: Δrob",0.121 ± 0.22
same,promoter activity interaction Z-score,"23.7 µg/ml, genetic background: ΔsoxS",-0.3 ± 0.046
same,promoter activity interaction Z-score,"47.4 µg/ml, genetic background: wild type",0.113 ± 0.12
same,promoter activity interaction Z-score,"47.4 µg/ml, genetic background: ΔmarA",-0.369 ± 0.073
same,promoter activity interaction Z-score,"47.4 µg/ml, genetic background: Δrob",-0.155 ± 0.3
same,promoter activity interaction Z-score,"47.4 µg/ml, genetic background: ΔsoxS",-0.126 ± 0.099
same,promoter activity interaction Z-score,"94.8 µg/ml, genetic background: wild type",-0.305 ± 0.37
same,promoter activity interaction Z-score,"94.8 µg/ml, genetic background: ΔmarA",0.217 ± 1.1
same,promoter activity interaction Z-score,"94.8 µg/ml, genetic background: Δrob",-0.642 ± 0.091
same,promoter activity interaction Z-score,"94.8 µg/ml, genetic background: ΔsoxS",-0.61 ± 0.21
Oc1cc(O)c2c(c1)O[C@@H](c1ccc(O)c(O)c1)[C@H](O)C2 [Catechin],promoter activity interaction Z-score,"18.1 µg/ml, genetic background: wild type",0.176 ± 0.43
same,promoter activity interaction Z-score,"18.1 µg/ml, genetic background: ΔmarA",-0.0258 ± 0.23
same,promoter activity interaction Z-score,"18.1 µg/ml, genetic background: Δrob",0.052 ± 0.11
same,promoter activity interaction Z-score,"18.1 µg/ml, genetic background: ΔsoxS",-0.135 ± 0.017
same,promoter activity interaction Z-score,"36.3 µg/ml, genetic background: wild type",-0.308 ± 0.32
same,promoter activity interaction Z-score,"36.3 µg/ml, genetic background: ΔmarA",-0.311 ± 0.035
same,promoter activity interaction Z-score,"36.3 µg/ml, genetic background: Δrob",-0.0876 ± 0.28
same,promoter activity interaction Z-score,"36.3 µg/ml, genetic background: ΔsoxS",-0.0441 ± 0.25
same,promoter activity interaction Z-score,"72.6 µg/ml, genetic background: wild type",0.00953 ± 0.33
same,promoter activity interaction Z-score,"72.6 µg/ml, genetic background: ΔmarA",-0.104 ± 0.28
same,promoter activity interaction Z-score,"72.6 µg/ml, genetic background: Δrob",-0.105 ± 0.045
same,promoter activity interaction Z-score,"72.6 µg/ml, genetic background: ΔsoxS",-0.241 ± 0.033
same,promoter activity interaction Z-score,"145.1 µg/ml, genetic background: wild type",-0.286 ± 0.36
same,promoter activity interaction Z-score,"145.1 µg/ml, genetic background: ΔmarA",-0.359 ± 0.22
same,promoter activity interaction Z-score,"145.1 µg/ml, genetic background: Δrob",-0.128 ± 0.36
same,promoter activity interaction Z-score,"145.1 µg/ml, genetic background: ΔsoxS",-0.183 ± 0.067
